The record followed here is PubChem BioAssay (Tox21).

Experiment [1] addresses Luciferin 4-monooxygenase (Photinus pyralis) (UniProt P08659). Put plainly: qHTS assay to identify small molecule inhibitors of firefly luciferase (AID 1224835). Note: nearly all actives have a fitted effect of over 25% in size. Note: potency is the fitted concentration of half-maximal effect. The gist of the method: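 Biochemical qHTS: compounds run as interplate titrations against purified firefly enzyme, with D-luciferin and ATP each at its KM concentration. Light output recorded by CCD imaging.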
Experiment [2] is described as follows: qHTS assay to identify small molecule agonists of the constitutive androstane receptor (CAR) signaling pathway - cell viability counter screen (AID 1224836). Note: nearly all actives have a fitted effect of over 45% in size. The method, boiled down: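 Fluorescence from CellTiter-Fluor indicates live cells after 23 h exposure. The human hepatoma line expresses hCAR and a CYP2B6-2.2kb reporter. Incubation medium contains 0.75 uM PK11195 (final).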
A general note: In qHTS, concentration-response curves come from the screen itself.

Experiment [3] is described as follows: qHTS assay to identify small molecule antagonists of the constitutive androstane receptor (CAR) signaling pathway - cell viability counter screen (AID 1224837). Note: nearly all actives have a fitted effect of over 45% in size. The gist of the method:
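To flag cytotoxic false antagonists, HepG2 hCAR/CYP2B6-2.2kb cells were treated 23 hr with 15-concentration compound series and 50 nM CITCO at 37 C/5% CO2; CellTiter-Fluor fluorescence was the measured end point.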

For experiment [4], the target named is Nuclear receptor subfamily 1 group I member 3 (Homo sapiens) (UniProt Q14994). Put plainly: qHTS assay to identify small molecule antagonists of the constitutive androstane receptor (CAR) signaling pathway (AID 1224838).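 Note: HepG2 cells stably expressing hCAR with CYP2B6 luciferase reporter stimulated by CITCO; nearly all actives have a fitted effect of over 40% in size.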 The gist of the method: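 Human hepatoma HepG2 cells expressing hCAR and a CYP2B6 promoter (2.2 kb) luciferase construct; compound titration (15 points) with 50 nM CITCO final, 24 h at 37 C/5% CO2; luminescence via ONE-Glo after 30 min at room temperature.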
Sequence of Nuclear receptor subfamily 1 group I member 3 (Homo sapiens) (Q14994 whole entry, looked up): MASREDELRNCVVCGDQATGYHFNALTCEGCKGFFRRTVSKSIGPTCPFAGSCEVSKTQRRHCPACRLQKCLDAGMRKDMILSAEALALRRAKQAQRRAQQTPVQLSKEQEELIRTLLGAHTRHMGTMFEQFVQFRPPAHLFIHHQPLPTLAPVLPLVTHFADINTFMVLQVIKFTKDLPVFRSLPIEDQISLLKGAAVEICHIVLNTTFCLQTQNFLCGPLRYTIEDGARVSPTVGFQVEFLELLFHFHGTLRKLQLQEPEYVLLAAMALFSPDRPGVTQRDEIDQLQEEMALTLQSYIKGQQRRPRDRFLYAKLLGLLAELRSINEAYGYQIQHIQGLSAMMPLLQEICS

Experiment [5] in a line: qHTS assay to identify small molecule antagonists of the estrogen related receptor signaling pathway with the pleiotropic PPARgamma coactivator (PGC) from Tox21 10K library - cell viability counter screen (AID 1224840; active = well fitted cell-killing curve with a large enough effect in the repeat runs, not every such curve was filed as active; note: nearly all actives have a fitted effect of over 40% in size). The method, boiled down:
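Seeded PGC/ERR cells (2,000/well, 6 h, 37 C/5% CO2) get compound by pin tool; 17.5 h incubation at 37 C; CellTiter-Fluor added, 30 min, fluorescence measured.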

In experiment [6] the target is Thyrotropin receptor (Homo sapiens) (UniProt P16473). Put plainly: qHTS assay to identify small molecule agonists of the thyroid stimulating hormone receptor (TSHR) signaling pathway (AID 1224843; calls by dose curve; note: nearly all actives have a fitted effect of over 45% in size). The gist of the method: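 Agonist-mode screen: TSHR HEK293 cells received test chemicals for half an hour at room temperature, then HTRF cAMP detection reagents for one hour prior to fluorescence measurement. Each chemical ran as a 15-concentration series, triplicated.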
Sequence of Thyrotropin receptor (Homo sapiens) (P16473 whole entry, looked up): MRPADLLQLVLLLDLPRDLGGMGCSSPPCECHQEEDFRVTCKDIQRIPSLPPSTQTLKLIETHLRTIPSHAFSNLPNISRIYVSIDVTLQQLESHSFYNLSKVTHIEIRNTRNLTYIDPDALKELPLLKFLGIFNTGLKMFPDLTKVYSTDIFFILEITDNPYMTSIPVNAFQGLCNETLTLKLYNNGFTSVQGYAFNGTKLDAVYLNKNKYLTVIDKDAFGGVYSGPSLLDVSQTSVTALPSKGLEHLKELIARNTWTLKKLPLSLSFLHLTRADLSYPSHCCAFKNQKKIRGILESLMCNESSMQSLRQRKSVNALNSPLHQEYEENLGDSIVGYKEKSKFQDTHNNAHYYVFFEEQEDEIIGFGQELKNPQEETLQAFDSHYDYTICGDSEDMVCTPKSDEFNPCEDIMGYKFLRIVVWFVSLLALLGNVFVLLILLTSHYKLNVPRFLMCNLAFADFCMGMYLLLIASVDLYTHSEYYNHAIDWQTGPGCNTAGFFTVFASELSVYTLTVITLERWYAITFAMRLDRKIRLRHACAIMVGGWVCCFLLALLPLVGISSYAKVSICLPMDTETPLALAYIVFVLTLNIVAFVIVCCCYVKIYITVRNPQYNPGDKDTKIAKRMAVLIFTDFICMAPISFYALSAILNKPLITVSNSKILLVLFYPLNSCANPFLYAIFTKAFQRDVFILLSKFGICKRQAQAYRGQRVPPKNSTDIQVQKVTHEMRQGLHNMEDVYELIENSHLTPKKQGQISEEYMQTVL

Experiment [7] can be described thus: qHTS assay to identify small molecule agonists of the hypoxia (HIF-1) signaling pathway - cell viability counter screen (AID 1224844; calls by dose curve; note: nearly all actives have a fitted effect of over 50% in size). The gist of the method: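 HRE-bla ME-180; 0.5% dFBS; cpd 17 h, 37C, 5% CO2; CellTiter-Glo lum., 30 min RT, post-FRET read, same wells.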
Experiment [8] is described as follows: qHTS assay to identify small molecule agonists of H2AX (AID 1224845; active = well fitted activation curve with a large enough effect in the signal ratio in the repeat runs, not every such curve was filed as active; the % refers to the signal ratio). The gist of the method: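 Wild-type CHO-K1 cells, plated overnight, exposed 3hr at 37C to 15 concentrations (0.76% DMSO final). Lysed, then HTRF anti-pH2AX (S139) cryptate and anti-H2AX-d2 antibodies, 24 hr room temperature; 665/620 nm emission read.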
Experiment [9] is described as follows: qHTS assay to identify small molecule agonists of H2AX - cell viability counter screen (AID 1224847; calls by dose curve; note: top concentration of the series differs between compounds; nearly all actives have a fitted effect of over 30% in size). The gist of the method: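 Viability of CHO-K1 (wild type) cells after 3 hr compound exposure was measured by CellTiter-Glo luminescence.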
Experiment [10] is described as follows: qHTS RealTime-Glo MT Cell Viability Assay in HepG2 cells - 24 hour (AID 1224867). Note: nearly all actives have a fitted effect of over 50% in size. The gist of the method:
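qHTS, HepG2, 600 cells/well, RealTime-Glo (NanoLuc + prosubstrate) added with cells; 5 h preincubation; DMSO compound addition; 37 C; luminescence at 0/8/16/24/32/40 h.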

Experiment [11] in a line: qHTS RealTime-Glo MT Cell Viability Assay in HEK293 cells - 32 hour (AID 1224868). Note: nearly all actives have a fitted effect of over 50% in size. Note: potency is the fitted concentration of half-maximal effect. The gist of the method: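 Assay medium contained NanoLuc luciferase plus cell-permeant prosubstrate, added with HEK293 cells at 600 cells/well. After 5 h at 37 C/5% CO2 compounds were added; plates stayed at 37 C for 40 h with serial luminescence reads.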
A short description of experiment [12]: A CellTox Green Cytotoxicity Assay to monitor cytotoxicity in HEK293 cells - 0 hour (AID 1224869). Note: nearly all actives have a fitted effect of over 50% in size. The method, boiled down: (§1)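 Tox21 screen in HEK293: membrane-impermeant cyanine dye fluoresces on binding dead-cell DNA; compound pinned 5 h post-seeding, plates held at 37 C, signal read repeatedly through 40 h.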
The nature of experiment [13]: qHTS RealTime-Glo MT Cell Viability Assay in HepG2 cells - 40 hour (AID 1224870). Note: nearly all actives have a fitted effect of over 50% in size. The method, boiled down: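 HepG2 cells (600/well) mixed with RealTime-Glo MT reagent, settled 5 h at 37 C/5% CO2 before compound addition. Nonlytic NanoLuc luminescence from viable-cell prosubstrate reduction read repeatedly during 40 h treatment at 37 C.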
A short description of experiment [14]: A CellTox Green Cytotoxicity Assay to monitor cytotoxicity in HEK293 cells - 40 hour (AID 1224871). Note: nearly all actives have a fitted effect of over 45% in size. The gist of the method:
as §1

Experiment [15] can be described thus: qHTS assay to identify small molecule agonists of the hypoxia (HIF-1) signaling pathway (AID 1224846; active = well fitted activation curve with a large enough effect in the signal ratio in the repeat runs, not every such curve was filed as active; the % refers to the signal ratio). The gist of the method: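 Reporter induction in HRE-bla ME-180 cells is taken as agonism: cells sit 5 hrs after plating, receive compounds or DMSO only, incubate 17 hrs at 37C under 5% CO2, and are loaded with CCF4-AM for beta-lactamase FRET measurement.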

Experiment [16] addresses Nuclear receptor subfamily 1 group I member 3 (Homo sapiens) (UniProt Q14994). Put plainly: qHTS assay to identify small molecule agonists of the constitutive androstane receptor (CAR) signaling pathway (AID 1224839).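 Note: HepG2 cells stably carrying human CAR and a CYP2B6 luciferase reporter; nearly all actives have a fitted effect of over 15% in size.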 The gist of the method: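 Stable hCAR/CYP2B6-2.2kb HepG2 line in DMEM with 10% FBS; compounds (15 concentrations) and 0.75 uM PK11195 final, 24 h at 37 C/5% CO2, then ONE-Glo luminescence after 30 min.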

A short description of experiment [17]: qHTS assay to identify small molecule antagonists of the estrogen related receptor signaling pathway with the pleiotropic PPARgamma coactivator (PGC) from Tox21 10K library (AID 1224841; call rule not given here; note: potency is the fitted concentration of half-maximal effect). The gist of the method: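 Test chemicals dissolved in DMSO were applied to pre-incubated (6 h) PGC/ERR cells at 2,000 cells/well for an 18 h, 37 C treatment; reporter luminescence was then read using One-Glo.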

Experiment [18] can be described thus: qHTS assay to identify small molecule agonists of the estrogen related receptor signaling pathway with the pleiotropic PPARgamma coactivator (PGC) from Tox21 10K library (AID 1224842). Note: nearly all actives have a fitted effect of over 15% in size. The method, boiled down:
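PGC/ERR reporter cell line, 2,000 cells per well, incubated 6 h at 37 C before 23 nL compound in DMSO was added. After 18 h at 37 C, One-Glo luminescence read following 30 min at room temperature.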

A short description of experiment [19]: qHTS assay to identify small molecule agonists of the estrogen related receptor (ERR) signaling pathway from Tox21 library (AID 1224849; calls by dose curve; note: nearly all actives have a fitted effect of over 15% in size). The conditions noted are these: ERR reporter cell line, ONE-Glo luciferase, 18 h; at 92.4 µM (top of the series) unless noted. The gist of the method: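 Tox21 compounds tested for ERR agonism in an NTP reporter cell line: 18 h treatment at 37 C, then ONE-Glo luminescence.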

Experiment [20] can be described thus: qHTS assay to identify small molecule antagonists of the estrogen related receptor (ERR) signaling pathway from Tox21 library (AID 1224848). Note: nearly all actives have a fitted effect of over 50% in size. The gist of the method: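 Quantitative high-throughput format: ERR reporter cells (2,000/well) pre-incubated 6 h, treated 18 h at 37 C with compounds in DMSO alongside positive and negative controls, then read by ONE-Glo luminescence.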

Values without a mark were called inactive. Inconclusive results are not listed. Active and inactive are the calls of the source. Unless noted, calls come from the whole dose curve; as a rule, active = well fitted curve in the direction sought with a large enough effect in the repeat runs; inconclusive = weak or mixed curves; inactive = no such curve, though single readings can be large; an effect the other way counts as inactive or inconclusive.
% is set by controls: 0 for no effect and ±100 for the full control effect.

Sequence of Luciferin 4-monooxygenase (Photinus pyralis) (P08659 whole entry, looked up): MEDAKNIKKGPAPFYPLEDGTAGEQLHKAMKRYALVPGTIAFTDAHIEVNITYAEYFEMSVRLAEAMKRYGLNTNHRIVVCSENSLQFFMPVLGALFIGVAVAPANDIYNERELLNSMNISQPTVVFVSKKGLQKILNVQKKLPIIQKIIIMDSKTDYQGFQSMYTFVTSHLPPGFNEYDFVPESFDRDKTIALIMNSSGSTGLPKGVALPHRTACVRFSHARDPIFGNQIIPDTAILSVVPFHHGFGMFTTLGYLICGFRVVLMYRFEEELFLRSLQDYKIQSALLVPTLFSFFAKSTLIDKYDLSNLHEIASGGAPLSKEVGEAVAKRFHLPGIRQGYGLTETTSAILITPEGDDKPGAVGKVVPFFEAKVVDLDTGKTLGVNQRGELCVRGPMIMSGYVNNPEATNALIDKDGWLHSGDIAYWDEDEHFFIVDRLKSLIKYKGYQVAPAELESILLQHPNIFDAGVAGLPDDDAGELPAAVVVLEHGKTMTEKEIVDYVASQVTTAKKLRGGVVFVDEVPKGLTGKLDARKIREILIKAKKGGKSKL

As to `COC(=O)C1=CCCN(C)C1`, the Potency result in experiment [1], in experiment [2], in experiment [3], in [4], in experiment [5] and in experiment [6] was “inactive” in each case. Also, the Potency result in [7], in experiment [8], in [9], in [10], in [11] and in [12] was “inactive” each time. Moreover, the Potency entry in experiment [13] and in experiment [14] was “inactive” throughout.

With `CN1CCN(C(=O)O[C@H]2c3nccnc3C(=O)N2c2ccc(Cl)cn2)CC1`, the Potency result in experiment [1], in [2], in experiment [3], in experiment [4], in experiment [5] and in experiment [6] was “inactive” throughout. The Potency result in experiment [7], in experiment [8], in experiment [9], in [10], in experiment [12] and in [13] was “inactive” in each case. In experiment [14], the Potency entry is “inactive”.

In the case of `CCOP(=S)(OCC)Oc1cc(-c2ccccc2)on1`, the Potency in experiment [1] was 31.7 µM (active). Also, the Potency entry in experiment [2], in experiment [3], in [4], in experiment [5], in experiment [7] and in experiment [8] was “inactive” each time. Besides, the Potency entry in experiment [9], in experiment [10], in [11], in experiment [12], in experiment [13] and in experiment [14] was “inactive” throughout. Moreover, in experiment [15], the compound was called inactive.

On to `CC1COC2(c3ccccc3Cl)c3cc(Cl)ccc3NC(=O)CN12` (configuration not stated), for which the Potency result in [1], in experiment [2], in experiment [3], in experiment [16], in experiment [5] and in experiment [6] was “inactive” each time. Moreover, the Potency entry in [7], in [9], in [10], in experiment [12], in [13] and in experiment [14] was “inactive” throughout. In experiment [17], the Potency is 21.1 µM (active). Besides, the compound was called inactive in experiment [18] and in experiment [15]. Also, the activity change, positive = activation in experiment [19] was -27.8% [at 42.5 µM].

Turning to `N#CCNCC#N`, the Potency result in [1], in experiment [2], in experiment [3], in experiment [4], in [5] and in experiment [17] was “inactive” throughout. Moreover, the Potency result in experiment [7], in experiment [9], in experiment [20], in experiment [10], in experiment [11] and in [12] was “inactive” in each case. The Potency entry in [13] was “inactive”. For the same compound, the compound was classed as inactive in [18] and in [15]. In experiment [19], the activity change, positive = activation was 2.04%.

As to `CNC(=O)Oc1ccc(N(C)C)c(C)c1`, the Potency result in [1], in experiment [2], in experiment [3], in experiment [4], in experiment [5] and in experiment [17] was “inactive” throughout. Further, the Potency entry in [6], in experiment [7], in [9], in experiment [20], in [10] and in experiment [11] was “inactive” in each case. The Potency entry in experiment [12], in [13] and in [14] was “inactive” in each case. The result in experiment [18] and in experiment [15] was inactive.

Turning to `NC(=O)O`, the Potency entry in [1], in [2], in [3], in experiment [4], in [5] and in experiment [6] was “inactive” throughout. Further, the Potency result in [7], in experiment [9], in experiment [20], in [10], in experiment [12] and in experiment [13] was “inactive” each time. Besides, the Potency result in [14] is “inactive”. The call in experiment [15] was inactive. For the same compound, the activity change, positive = activation in experiment [19] is -1.74%.

As to `CCNc1nc(NC(C)C)nc(OC)n1`, the Potency entry in [1], in experiment [2], in experiment [3], in experiment [5], in experiment [17] and in experiment [6] was “inactive” in each case. The Potency result in experiment [7], in [8], in experiment [9], in [20], in experiment [10] and in [11] was “inactive” each time. Besides, the Potency result in [12], in experiment [13] and in [14] was “inactive” in each case. The result in experiment [18] and in [15] was inactive. Also, in [19], the activity change, positive = activation was -0.534%.

For `CN(N=O)C(N)=O`, the Potency result in experiment [1], in experiment [2], in [3], in experiment [4], in [5] and in experiment [7] was “inactive” in each case. Also, the Potency entry in experiment [8], in experiment [9], in experiment [10], in experiment [12], in experiment [13] and in [14] was “inactive” throughout. Also, the call in experiment [15] was inactive.

On to `CC1=NNC(=O)N(/N=C/c2cccnc2)C1`, for which the Potency result in [1], in experiment [2], in [3], in experiment [5], in experiment [17] and in [6] was “inactive” each time. The Potency entry in experiment [7], in experiment [9], in experiment [20], in [10], in experiment [11] and in experiment [12] was “inactive” throughout. For the same compound, the Potency result in [13] and in experiment [14] was “inactive” throughout. Also, the call in experiment [18] and in experiment [15] was inactive. In experiment [19], the activity change, positive = activation was -0.152%.

In the case of `CCCCc1ccc(O)cc1`, the Potency result in experiment [1], in [2], in experiment [3], in experiment [4], in [5] and in [6] was “inactive” each time. Further, the Potency result in experiment [7], in [8], in experiment [9], in [10], in [12] and in experiment [13] was “inactive” throughout. Further, the call in experiment [15] was inactive. For the same compound, the Potency in experiment [11] is 19.5 µM (active).
